Potency data for 40 compounds are collected here from PubChem BioAssay (NCATS).

Structures are written as SMILES. Results filed as inconclusive are left out. Where a call stands in place of a potency, no number is given. Active and inactive are the calls of the source. The call rests on the fitted dose curve; in most records, active means well fitted cell-killing curve with a large enough effect; inconclusive means small, poorly fitted or top-dose-only effect; inactive means no such curve, though single readings can be large or run the other way.
Potency means the concentration at half of the fitted maximal effect.

The test in a line: qHTS of pediatric cancer cell lines to identify multiple opportunities for drug repurposing: Primary screen for OHS-50 cells (AID 1347103). Further: nearly all actives have a fitted effect of over 40% in size. Particulars: OHS-50 osteosarcoma viability, CellTiter-Glo luminescence, 48 h; series mostly up to 57.3 µM. The source says: Drug repurposing or repositioning has been offered as a strategy for drug development in oncology programs. This approach has special potential for childhood cancers and other rare or orphan diseases, where the expected return on new drug development has been a disincentive to pharmaceuticals.
In this project we exploit the poly-pharmacology of drugs to discover new indications via phenotypic screening of a panel of 19 well-characterized cell lines derived from solid tumors seen in children and adolescents. The goal is to identify approved drugs with previously unrecognized anticancer properties that has the potential to reveal new mechanisms and biological processes involved in carcinogenesis or drug resistance. We employed a titration-based paradigm (quantitative high-throughput screening or qHTS), where all compounds were tested at multiple concentrations for their effect on cell viability. Concentration-response curves (CRCs) were derived directly from the primary screen, and both potency and efficacy values were used to identify compounds with robust bioactivity profiles. We screened the NIH Chemical Genomics Center (NCGC) Pharmaceutical Collection (NPC) and Mechanism Interrogation Plate (MIPE) small molecule collections of approved and investigational compounds against these cell lines; and measured metabolically active cells after 48 hours of compound treatment as a proxy for cell viability.
Assay Submitter: Nathalia J. Martinez, National Center for Advancing Translational Sciences, National Institutes of Health, Rockville, MD, USA; email: natalia.martinez@nih.gov
[1] Shen, M et al. Quantitative high-throughput phenotypic screening of pediatric cancer cell lines identifies multiple opportunities for drug repurposing. Oncotarget 2017 Dec 19;9(4):4758-4772. PMID 29435139.
The cells were obtained from University of North Carolina (UNC), Pediatric Preclinical Testing Program (PPT), and Coriell Institute (CI).
qHTS cell viability assay:
Cells were assayed in growth media at a density of 500-1,000 cells/well. Five microliters of cells were dispensed into 1,536-well, white, solid-bottom, TC-treated plates (Greiner Bio One) using a multidrop dispenser and incubated at 37 degrees C, 5% CO2, under a humidified atmosphere for 5 hours. Twenty-three nanoliters of compounds and controls (neutral control DMSO or positive control bortezomib at final concentration of 2.3 µM) were subsequently transferred by Kalypsys pintool. For primary screens, the MIPE collection was tested at 11-point dilutions (final concentrations range from 0.78 nM to 46 µM) and the NPC collection at 8-point dilutions (final concentrations range from 0.59 nM to 46 µM). Compounds tested in follow-up screens were assayed at 11-point dilutions. Cells were incubated for 48 hours, followed by addition of 3 µL of CellTiter-Glo (Promega). After a 15 min incubation at room temperature, samples were analyzed for luminescence intensity using a ViewLux High-throughput CCD imager equipped with clear filters.
For the compound `CCOc1ccc2nc3cc(N)ccc3c(N)c2c1`, the Potency result was “inactive”.
The entry for `C[C@]12CCC(=O)C=C1CC[C@H]1[C@@H]3CC[C@](O)(C(=O)CO)[C@@]3(C)C[C@H](O)[C@@]12F` is “inactive”; for `Oc1cc(O)c2c(c1)O[C@H](c1ccc(O)c(O)c1)[C@H](O)C2` it is “inactive”; for `NC(CO)(CO)CO` it is “inactive”.
`C[C@H](O)C(=O)Nc1c(I)c(C(=O)NC(CO)CO)c(I)c(C(=O)NC(CO)CO)c1I`: the Potency result is “inactive”.
In the case of `O=C(OCCOCCO)c1ccccc1Nc1cccc(C(F)(F)F)c1`, the Potency was 24.6 µM (active).
With `Cc1ncc(CSSCc2cnc(C)c(O)c2CO)c(CO)c1O`, the Potency entry was “inactive”.
In the case of `COc1cc(OC)cc(OC)c1`, the Potency result is “inactive”.
In the case of `C/C=C(/C(=C/C)c1ccc(O)cc1)c1ccc(O)cc1`, the Potency is 21.9 µM (active).
On to `Cc1onc(-c2c(Cl)cccc2Cl)c1C(=O)N[C@@H]1C(=O)N2[C@@H]1SC(C)(C)[C@@H]2C(=O)O`, for which the Potency result is “inactive”.
As to `O=C(O)CCCCC(=O)O`, the Potency entry is “inactive”.
For the compound `C[C@]12CCC(=O)C=C1[C@@H]1C[C@@H]1[C@H]1[C@@H]3[C@@H]4C[C@@H]4[C@@]4(CCC(=O)O4)[C@@]3(C)CC[C@@H]12`, the Potency was 24.6 µM (active).
For `NCCCC[C@H](N[C@@H](CCc1ccccc1)C(=O)O)C(=O)N1CCC[C@H]1C(=O)O`, the Potency entry was “inactive”.
Turning to `CCCCCCCCCCCCCCCCCC(=O)OCC(O)CO` (stereo not given), the Potency result was “inactive”.
Regarding `N[C@H](Cc1c[nH]c2ccccc12)C(=O)O`, the Potency entry is “inactive”.
On to `COC(=O)C1=C(C)NC(C)=C(C(=O)O[C@@H]2CCCN(Cc3ccccc3)C2)[C@@H]1c1cccc([N+](=O)[O-])c1`, for which the Potency was 19.5 µM (active).
The entry for `CO/N=C1\CN(c2nc3c(cc2F)c(=O)c(C(=O)O)cn3C2CC2)CC1CN` (stereo not given) is “inactive”.
Turning to `NC[C@H]1O[C@H](O[C@H]2[C@H](O)[C@@H](O[C@H]3O[C@H](CO)[C@@H](O)[C@H](N)[C@H]3O)[C@H](N)C[C@@H]2N)[C@H](N)[C@@H](O)[C@@H]1O`, the Potency result is “inactive”.
As to `Cc1c(N(C)CS(=O)(=O)O)c(=O)n(-c2ccccc2)n1C`, the Potency result is “inactive”.
As to `C[n+]1c2cc(N)ccc2cc2ccc(N)cc21` (tested in a mixture with another compound), the Potency was 17.4 µM (active).
Regarding `OCc1ccccc1O`, the Potency result is “inactive”.
For `Cc1cccn2c(=O)c(-c3nnn[nH]3)cnc12` the value was “inactive”.
On to `Cc1c(F)c(N2CCNC(C)C2)cc2c1c(=O)c(C(=O)O)cn2C1CC1` (stereo not given), for which the Potency entry was “inactive”.
With `CCCCS(=O)(=O)N[C@@H](Cc1ccc(OCCCCC2CCNCC2)cc1)C(=O)O`, the Potency entry is “inactive”.
The entry for `COc1ccc(C2C(=O)c3ccccc3C2=O)cc1` is “inactive”.
The entry for `CC(=O)OCC(=O)[C@@]1(OC(C)=O)[C@@H](C)C[C@H]2[C@@H]3C[C@H](F)C4=CC(=O)C=C[C@]4(C)[C@@]3(F)[C@@H](O)C[C@@]21C` is “inactive”.
With `C=CCc1ccc(O)c(OC)c1`, the Potency result was “inactive”.
Consider `CC[C@@H](CO)NCCN[C@@H](CC)CO`, for which the Potency result is “inactive”.
For `O=c1c(-c2ccccc2)c1-c1ccccc1` the value was 13.8 µM (active).
As for `CCN1CCC[C@H]1CNC(=O)c1c(OC)ccc(Br)c1OC`, the Potency result is “inactive”.
The figure for `CC(=O)O[C@]1(C(C)=O)CC[C@H]2[C@@H]3C[C@H](C)C4=CC(=O)CC[C@]4(C)[C@H]3CC[C@@]21C` is 24.6 µM (active).
On to `CC(C)(C(=O)c1cccnc1)c1cccnc1`, for which the Potency result is “inactive”.
Consider `Nc1ccc(C(=O)Nc2ccccc2N)cc1`, for which the Potency is 6.17 µM (active).
Turning to `Clc1ccc2c(c1)CCc1cccnc1C2=C1CCNCC1`, the Potency is 15.5 µM (active).
For `CC1=C(C(=O)O)N2C(=O)[C@@H](NC(=O)[C@H](N)c3ccc(O)cc3)[C@H]2SC1` the value was “inactive”; for `CN(C/C=C/c1ccccc1)Cc1cccc2ccccc12`, 27.6 µM (active); for `CCOC(=O)OC(C)OC1=C(C(=O)Nc2ccccn2)N(C)S(=O)(=O)c2ccccc21` (stereo not given), “inactive”.
Consider `CCOc1ccc(Cc2nccc3cc(OCC)c(OCC)cc23)cc1OCC`, for which the Potency was 7.77 µM (active).
Regarding `C[C@@H](CN(C)C)CN1c2ccccc2Sc2ccccc21`, the Potency was 21.9 µM (active).
Regarding `CC(C)(Oc1ccc(Cl)cc1)C(=O)O`, the Potency result was “inactive”.
